# Key:
# [1] = molecular target: Protein kinase C alpha type (Homo sapiens) (UniProt P17252); settings: at 1 µM
# [2] = molecular target: Protein kinase C alpha type (Homo sapiens) (UniProt P17252); settings: at 10 µM
# [3] = molecular target: Protein kinase C beta type (Homo sapiens) (UniProt P05771); settings: at 1 µM
# [4] = molecular target: Protein kinase C beta type (Homo sapiens) (UniProt P05771); settings: at 10 µM
# [5] = molecular target: Protein kinase C delta type (Homo sapiens) (UniProt Q05655); settings: at 1 µM
# Chain of Protein kinase C delta type (Homo sapiens) (Q05655 whole entry, looked up): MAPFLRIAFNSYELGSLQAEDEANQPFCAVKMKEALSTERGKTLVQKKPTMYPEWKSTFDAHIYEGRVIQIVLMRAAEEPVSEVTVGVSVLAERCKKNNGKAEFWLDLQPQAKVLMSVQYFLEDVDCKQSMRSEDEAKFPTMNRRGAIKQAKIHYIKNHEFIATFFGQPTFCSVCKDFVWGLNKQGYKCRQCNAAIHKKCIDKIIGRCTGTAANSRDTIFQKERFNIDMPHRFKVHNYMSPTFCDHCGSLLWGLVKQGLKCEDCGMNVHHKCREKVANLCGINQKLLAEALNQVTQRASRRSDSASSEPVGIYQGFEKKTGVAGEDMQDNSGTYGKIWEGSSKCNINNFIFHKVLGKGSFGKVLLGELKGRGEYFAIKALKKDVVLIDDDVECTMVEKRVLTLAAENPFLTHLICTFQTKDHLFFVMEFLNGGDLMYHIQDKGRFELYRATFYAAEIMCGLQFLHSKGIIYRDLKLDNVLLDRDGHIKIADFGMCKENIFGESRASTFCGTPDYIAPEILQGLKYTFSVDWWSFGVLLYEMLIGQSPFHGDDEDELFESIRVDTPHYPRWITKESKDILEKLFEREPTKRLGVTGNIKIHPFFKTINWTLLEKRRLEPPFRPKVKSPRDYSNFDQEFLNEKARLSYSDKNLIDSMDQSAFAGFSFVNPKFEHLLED
# [6] = molecular target: Protein kinase C delta type (Homo sapiens) (UniProt Q05655); settings: at 10 µM
# [7] = molecular target: Protein kinase C beta type (Homo sapiens) (UniProt P05771); settings: at 1 µM; remark: listed apart in the source
# [8] = molecular target: Protein kinase C beta type (Homo sapiens) (UniProt P05771); settings: at 10 µM; remark: listed apart in the source
# [9] = molecular target: Protein kinase C gamma type (Homo sapiens) (UniProt P05129); settings: at 1 µM
# [10] = molecular target: Protein kinase C gamma type (Homo sapiens) (UniProt P05129); settings: at 10 µM
# Chain of Protein kinase C beta type (Homo sapiens) (P05771 2-671 limits assumed): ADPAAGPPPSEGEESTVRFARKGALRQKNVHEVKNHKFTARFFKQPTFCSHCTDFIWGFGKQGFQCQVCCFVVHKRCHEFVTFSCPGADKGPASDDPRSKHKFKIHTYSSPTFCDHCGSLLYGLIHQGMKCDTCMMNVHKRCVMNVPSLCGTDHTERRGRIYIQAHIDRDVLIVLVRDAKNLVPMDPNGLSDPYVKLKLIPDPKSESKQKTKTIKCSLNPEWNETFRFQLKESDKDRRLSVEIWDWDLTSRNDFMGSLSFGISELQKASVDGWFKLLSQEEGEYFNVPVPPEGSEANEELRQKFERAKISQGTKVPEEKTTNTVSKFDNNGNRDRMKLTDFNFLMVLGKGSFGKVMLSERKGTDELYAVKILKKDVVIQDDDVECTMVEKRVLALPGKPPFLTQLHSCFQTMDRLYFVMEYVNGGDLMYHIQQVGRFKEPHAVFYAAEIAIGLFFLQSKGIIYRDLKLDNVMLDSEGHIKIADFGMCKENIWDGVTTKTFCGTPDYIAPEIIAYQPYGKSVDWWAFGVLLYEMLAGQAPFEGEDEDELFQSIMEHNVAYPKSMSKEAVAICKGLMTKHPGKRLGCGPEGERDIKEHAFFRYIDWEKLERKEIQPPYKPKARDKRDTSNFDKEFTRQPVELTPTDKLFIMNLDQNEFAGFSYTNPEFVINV
Compound,residual activity [1],residual activity [2],residual activity [3],residual activity [4],residual activity [5],residual activity [6],residual activity [7],residual activity [8],residual activity [9],residual activity [10]
NC(=O)c1ccc(-c2nc(-c3ccc4c(c3)OCCO4)c(-c3ccccn3)[nH]2)cc1,90%,96%,124%,121%,93%,100%,,,,
Nc1ncnc2c1c(-c1ccc(Oc3ccccc3)cc1)cn2C1CCCC1,102%,98%,103%,103%,94%,100%,99%,91%,111%,104%
NC(=O)Nc1sc(-c2ccc(F)cc2)cc1C(N)=O,91%,54%,103%,77%,78%,31%,105%,89%,,
Cc1cc(C)c(/C=C2\C(=O)Nc3ccccc32)[nH]1,100%,104%,,,,,,,,
COc1cc2ncnc(Nc3cccc(Cl)c3)c2cc1OC,103%,108%,110%,106%,104%,109%,107%,108%,,
Cn1sc(=O)n(Cc2ccccc2)c1=O,85%,3%,94%,54%,87%,45%,89%,43%,59%,3%
O=C(O)/C=C/c1cc(Br)c(Br)c(Br)c1Br,105%,102%,124%,,100%,96%,97%,101%,96%,
O=c1cc(N2CCOCC2)oc2c1ccc1ccccc12,102%,96%,104%,95%,100%,98%,95%,92%,,
O=C1NC(=O)c2c1c1c3ccccc3[nH]c1n1cncc21,97%,84%,,,79%,70%,,,71%,56%
CCCC(=O)Oc1ccc2[nH]c(C(=O)c3cc4ccccc4[nH]3)cc2c1,106%,108%,,93%,101%,,100%,,,
CC(C)c1nn(-c2c(Cl)cccc2Cl)c2nc(Cc3ccc(OCCO)cc3)[nH]c(=O)c12,105%,107%,125%,106%,103%,105%,104%,95%,94%,106%
COc1ccc(Cl)cc1NC(=O)Nc1cc(C)nc2ccccc12,98%,98%,,,,,,,,
Nc1nc(Nc2ccc(S(N)(=O)=O)cc2)nn1C(=O)c1c(F)cccc1F,63%,18%,,,70%,23%,,54%,61%,19%
O=C(CCCc1ccc(-c2ccccc2F)cc1)Nc1ccc(O)cc1,106%,108%,112%,108%,,,108%,101%,104%,110%
O=C1NC(=O)C(c2cn(CCCn3ccnc3)c3ccccc23)=C1Nc1ccccc1,6%,2%,19%,2%,8%,2%,27%,6%,8%,2%
COc1ccc(CNC(=O)Nc2ncc([N+](=O)[O-])s2)cc1,102%,101%,,,,,,,,
COc1cc2nccc(Oc3ccc(NC(=S)NC(=O)c4ccccc4C)cc3)c2cc1OC,99%,99%,,,98%,101%,98%,101%,,
COc1cc2c(cc1OC)-c1n[nH]c(Nc3cccc(F)c3)c1C2,104%,99%,104%,108%,102%,106%,110%,105%,104%,105%
CC(C)(C)n1nc(Cc2cccc3ccccc23)c2c(N)ncnc21,93%,93%,119%,97%,101%,106%,104%,105%,106%,94%

Compound,residual activity [1],residual activity [2],residual activity [3],residual activity [4],residual activity [5],residual activity [6],residual activity [7],residual activity [8],residual activity [9],residual activity [10]
O=C1Cc2c([nH]c3ccc(Br)cc23)-c2ccccc2N1,90%,70%,,,99%,93%,,88%,,93%
CC(C)(C)c1nc2c3ccc(F)cc3c3c(=O)[nH]ccc3c2[nH]1,65%,62%,,,54%,63%,,,40%,46%
O=C1Cc2c([nH]c3ccc([N+](=O)[O-])cc23)-c2ccccc2N1,100%,105%,,,,,,,,
Cn1c2ccccc2c2c3c(c4c5ccccc5n(CCC#N)c4c21)CNC3=O,1%,3%,6%,6%,,,,,9%,16%
NCCNc1ncc(C(N)=O)c(Nc2cccc(C(F)(F)F)c2)n1,45%,8%,106%,60%,75%,28%,,,58%,11%
COc1ccc2c(c1)c(C1=C(c3c[nH]c4ccccc34)C(=O)NC1=O)cn2CCCN(C)C,-1%,0%,4%,-1%,3%,-1%,4%,3%,3%,0%
O=C1NC(=O)C(c2c[nH]c3ccccc23)=C1c1c[nH]c2ccccc12,26%,4%,66%,23%,31%,5%,75%,27%,36%,6%
c1ccc(-c2cnc(Nc3ccc(OCCN4CCCC4)cc3)s2)cc1,101%,110%,121%,116%,,,,,123%,111%
CC(C)[C@H](CO)Nc1nc(Nc2cc(N)cc(Cl)c2)c2ncn(C(C)C)c2n1,83%,97%,,,93%,72%,,,94%,80%
O=C1Nc2ccc(Cl)cc2/C1=C/c1cc(Cl)c(O)c(Cl)c1,,,,,100%,100%,,90%,,
Nc1ncnc2c1cnn2-c1ccccc1,97%,97%,,,99%,97%,,,,98%
CC(C)N(CCC(=O)c1ccc2ccccc2c1)Cc1ccccc1,,,,,,,,,,85%
CN(C)S(=O)(=O)c1ccc2c(c1)/C(=C/c1cc3c([nH]1)CCCC3)C(=O)N2,,,,,,121%,116%,,,
COc1cc2nccc(Oc3ccc(NC(=O)Nc4cc(C)on4)c(Cl)c3)c2cc1OC,,101%,107%,97%,100%,106%,109%,104%,,
O=C(c1ccccc1)c1ccc(N2CCOCC2)cc1O,,,120%,113%,,,,,,
Nc1ncnc2[nH]nc(Nc3ccc(F)cc3)c12,108%,,122%,110%,104%,91%,113%,99%,,
N#C/C(=C1/Nc2ccccc2S1)c1ccnc(NCCc2cccnc2)n1,,,125%,121%,,,,,95%,100%
Nc1n[nH]c2nc3ccccc3nc12,,,,,85%,68%,,,,
N#C/C(=C\c1ccc(O)c(O)c1)C(=O)NCc1ccccc1,,,,,,,,,124%,102%

Compound,residual activity [1],residual activity [2],residual activity [3],residual activity [4],residual activity [5],residual activity [6],residual activity [7],residual activity [8],residual activity [9],residual activity [10]
Fc1ccc(-c2nc3n(c2-c2ccncc2)CCS3)cc1,,,,82%,,85%,,,,
CCCCc1c(-c2ccc(OC)cc2)[nH]c2nccnc12,,,101%,90%,,106%,104%,102%,,106%
O=S(=O)(c1cccc2cnccc12)N1CCCNCC1,,,75%,46%,85%,32%,,67%,,63%
O=c1cc(N2CCNCC2)oc2c(-c3ccccc3)cccc12,,102%,,,101%,102%,97%,95%,,
NC(=O)c1cccc(-c2cc(Nc3ccc(OC(F)(F)F)cc3)ncn2)c1,,,,,,,92%,96%,,
CCOC(=O)c1c(C)[nH]c(/C=C2\C(=O)Nc3ccccc32)c1C,,,,,96%,,,,,
CN([C@@H](Cc1ccc(OS(=O)(=O)c2cccc3cnccc23)cc1)C(=O)N1CCN(c2ccccc2)CC1)S(=O)(=O)c1cccc2cnccc12,,,,,,,,,99%,99%
O=C(Nc1nc2ccccc2n1CCN1CCOCC1)c1cccc([N+](=O)[O-])c1,104%,102%,,,,103%,,,105%,102%
O=S(=O)(NCCNC/C=C/c1ccc(Br)cc1)c1cccc2cnccc12,,,,,54%,11%,,55%,,38%
Nc1nccc(-c2c(-c3ccc(F)cc3)ncn2C2CCNCC2)n1,,,115%,69%,,,,,,63%
N#Cc1c(NC(=O)c2cccc3ccccc23)sc2c1CCCC2,,,,,,,,,94%,
CCOc1nc(NC(=O)Cc2cc(OC)ccc2OC)cc(N)c1C#N,,,,,118%,,,,,
CCN1/C(=C/C(C)=O)Sc2ccc(OC)cc21,,,,,,,,82%,,
CCN(CC)CCNC(=O)c1c(C)[nH]c(/C=C2\C(=O)Nc3ccc(Cl)cc32)c1C,,,125%,117%,,68%,,,,51%
O=C1NC(=O)C(c2cn(CCCO)c3ncccc23)=C1c1cnccn1,,,,,97%,91%,,,92%,91%
Oc1cccc(-c2nc(N3CCOCC3)c3oc4ncccc4c3n2)c1,,,,,94%,,98%,,,
O=C(c1cc2cc(O)ccc2[nH]1)c1cc2cc(O)ccc2[nH]1,,,,,100%,83%,,,,56%
O=C1C(Cl)=C(N2C(=O)CCC2=O)C(=O)c2ccccc21,,3%,,,68%,60%,,,,77%
CCCCc1c(-c2ccc(O)cc2)[nH]c2nccnc12,97%,100%,,,97%,100%,,,,

# Reference: ChEMBL document CHEMBL2218924, “A broad activity screen in support of a chemogenomic map for kinase signalling research and drug discovery” (Biochem J, 2013)
